Screens from PubChem.
ARNT TACC3 PPI = disruptors of ARNT/TACC3 protein interaction, primary screen, biochemical, AlphaScreen, single concentration; Transforming acidic coiled-coil-containing protein 3 (Homo sapiens), Q9Y6A5; AlphaScreen His-ARNT PAS-B/GST-TACC3 binding, luminescence; TACC3 fragment carries E629A point mutation; inhibition, % at 9.99 µM; hit rate 0.66% among 390,000;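 active = mean inhibition of replicates at least 50% and at least half of replicates each reaching 50%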
C2C12 statin = suppressors of statin myotoxicity in C2C12 myotubes, primary screen, cell-based, single point, plate reader | C2C12 myotubes + simvastatin, ATP luminescence, 48 h; scaled: DMSO 0, geranylgeraniol control 100 | rescue of ATP level, % at 7.49 µM | hit rate 0.78% among 330,000 | AID 602340, 2012;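 active = mean ATP rescue above about 67%, or every replicate alone reaching that limit, limit read from the data, passing the limit was not always enough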;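 also: myotubes were challenged with 10 µM simvastatin during compound exposure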
F508del corr = F508del CFTR correction, initial screen, CFBE line, single point; hit rate 0.36% among 350,000; CFBE cells, YFP halide quenching; stimulated with forskolin plus potentiator P3; % fluorescence drop versus neutral controls; activity (quench increase), % at 7.58 µM;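 active = mean added fluorescence quench of at least 8% versus neutral control, with both replicates also reaching 8%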;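 also: cells transiently co-express mutant CFTR-F508del with the halide-sensitive YFP; corrector assay measuring rescue of mutant channel to the surface after 24 h compound exposure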
PglD DTNB = C. jejuni PglD acetyltransferase inhibitors, primary screen, biochemical, DTNB colorimetric, single point | hit rate 0.098% among 360,000 | UDP-N-acetylbacillosamine N-acetyltransferase PglD (Campylobacter jejuni) | purified PglD enzyme, DTNB colorimetric CoA detection | inhibition, % at 12.5 µM; in the data active = inhibition above about 16%, passing the limit was not always enough
Each line names hits and unclear results; the compound was inactive in the other large screens. Rows were chosen to be rich in hits. Some 1.4% of all compounds tested hit in one or more screens of this group.

CO[C@H]1CN(C)C(=O)c2cc(NC(=O)CC(F)(F)F)ccc2OC[C@@H](C)NC[C@@H]1C	none (no result: ARNT TACC3 PPI, C2C12 statin, PglD DTNB)
Cc1ccc(N2C(=O)[C@@H]3[C@H](C2=O)C2c4ccccc4C=CN2[C@@H]3C(=O)c2ccco2)c(C)c1 (some centres not stated)	ARNT TACC3 PPI 45 (no result: F508del corr)
C[C@H]1CN([C@@H](C)CO)S(=O)(=O)c2ccc(-c3ccc(C(=O)N(C)C)cc3)cc2O[C@@H]1CN(C)C(=O)C1CCC1	none
CC(=O)N(C)C[C@H]1Oc2cc(-c3cccnc3)ccc2S(=O)(=O)N([C@H](C)CO)C[C@H]1C	none (no result: F508del corr)
Oc1cc(Nc2cccnc2)cc2cccnc12	ARNT TACC3 PPI 58
CCCCCC(=O)NNC(=S)NC(C)=O	ARNT TACC3 PPI 71.4 (no result: C2C12 statin, PglD DTNB)
COc1ccc(C=NNC(=O)CCCC(=O)NN=Cc2ccc(OC)c(OC)c2)cc1OC	none (no result: C2C12 statin, PglD DTNB)
C[C@H](CO)N1C[C@H](C)[C@@H](CN(C)Cc2ccc(-c3ccccc3)cc2)Oc2c(NC(=O)c3ccc(-c4nccs4)cc3)cccc2C1=O	none
Cc1ccc(OCC(=O)N/N=C/c2cccc3cccnc23)cc1	ARNT TACC3 PPI 64.1
CCCNC(=O)N(C)C[C@H]1Oc2ncc(Br)cc2C(=O)N([C@H](C)CO)C[C@@H]1C	none
Cc1ccc(C)c(OCC(O)CN2CCC(C)CC2)c1C (configuration not stated)	C2C12 statin 110.5 (no result: F508del corr)
CC(=O)N(C)C[C@@H]1Oc2cc(-c3ccccc3F)ccc2S(=O)(=O)N([C@@H](C)CO)C[C@H]1C	none
O=C(C[C@H]1C[C@H]2c3cc(NC(=O)CC4CC4)ccc3O[C@H]2[C@@H](CO)O1)NCCc1ccccc1	none
CC(C)(C)CC(C)(C)NC(=S)Nc1ccc2nc(-c3ccccn3)c(-c3ccccn3)nc2c1	none (no result: F508del corr)
Cc1c(NC(=O)CSc2ccccn2)c(=O)n(-c2ccccc2)n1C	C2C12 statin 111 (no result: F508del corr)
Cc1ccc(N2C(=O)c3cccc4c([N+](=O)[O-])ccc(c34)C2=O)c2cccnc12	F508del corr 25
Cc1noc(C)c1NC(=O)Nc1ccc2c(c1)C(=O)N([C@H](C)CO)C[C@@H](C)[C@@H](CN(C)C(=O)Nc1ccc(C(F)(F)F)cc1)OCCCC[C@@H](C)O2	none
C[C@@H]1CCCCO[C@@H](CN(C)C(=O)Nc2ccc(F)cc2)[C@H](C)CN([C@@H](C)CO)C(=O)c2cc(NS(=O)(=O)c3cccs3)ccc2O1	none (no result: C2C12 statin)
CCOC1=C2CN(S(=O)(=O)c3ccc(C)cc3)CC[C@@H]2N(S(=O)(=O)c2ccc(C)cc2)[C@H](c2ccccc2)C1	F508del corr 12.0 (no result: ARNT TACC3 PPI)
Cc1ccc(NC(=O)CSCC(=O)Nc2ccc(N3CCOCC3)c(Cl)c2)cc1	C2C12 statin 121.0 (no result: F508del corr)
COc1ccc(S(=O)(=O)Nc2ccc3c(c2)C(=O)N([C@@H](C)CO)C[C@@H](C)[C@H](CN(C)C(=O)c2ccccc2)OCCCC[C@@H](C)O3)cc1	C2C12 statin 113
O=C(O)c1nnsc1-c1csnn1	none (no result: C2C12 statin, PglD DTNB)
O=C(C[C@H]1CC[C@H]2[C@@H](COC[C@@H](O)CN2Cc2cccc(Cl)c2)O1)N1CCCCC1	none
COc1cc(/C=C(\C#N)c2nc3ccccc3[nH]2)cc(OC)c1O	F508del corr 10.2 (no result: C2C12 statin, PglD DTNB)
CC1(C)CNC(=O)c2sc(NC(=O)CN3CCOCC3)nc2C1	C2C12 statin 107.8 (no result: F508del corr)
CC1(C)OC2OC(C(=O)N/N=C/c3cc(Br)ccc3O)C3OC(C)(C)OC3C2O1 (configuration not stated)	ARNT TACC3 PPI 60.0 (no result: F508del corr)
CCC(=O)N1[C@H](CO)[C@H](c2ccccc2)C12CN(C(=O)c1ccc(F)cc1)C2	none (no result: ARNT TACC3 PPI, C2C12 statin, PglD DTNB)
O=[N+]([O-])c1cc(Cl)ccc1Sc1cccc2cccnc12	none
COc1ccc(/C=C(\C#N)c2nc3ccccc3[nH]2)cc1O	none
C[C@@H]1CN([C@H](C)CO)C(=O)CCCn2nncc2CO[C@@H]1CN(C)Cc1ccc(Cl)c(Cl)c1	none
Cn1nccc1C(=O)N/N=C/c1c(O)ccc2ccccc12	F508del corr 11
CC(=O)Cn1c(C(F)(F)F)nc2ccccc21	none (no result: F508del corr, PglD DTNB)
Oc1ccccc1/C=N/c1c(-c2ccco2)nc2ccccn12	C2C12 statin 102.2 (no result: F508del corr)
CO[C@@H]1CN(C)C(=O)c2ccc(NC(=O)C3CCC3)cc2OC[C@H](C)N(C(=O)NC(C)C)C[C@@H]1C	none
